Screening data from PubChem BioAssay.
Shown is part of a subset that was picked to be rich in hits.
BL2 CD40 inh: CD40 pathway inhibition in BL2 cells; BL2 NF-kB luciferase reporter, CD40L-induced, 4 h; inhibition, % at 10 µM; 83,000 tested, 0.94% active; AID 1053188;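 active = mean inhibition of at least 50% with a set share of replicates also reaching that level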;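 also: 0% = neutral control wells and 100% = IKK inhibitor VII at 50 µM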
Starred values were filed as active, the others as inactive; [ ] = another dose, or the depositor's remark.

SMILES	BL2 CD40 inh
COc1ccc(-c2ccccc2NC(=O)C2CCCN(Cc3ccco3)C2)cc1 (centres undefined)	7.7
COc1ccc(C(=O)Nc2ccc(C(=O)OCC(=O)c3ccccc3)cc2)cc1	3.1
CC(C)CN(C(=O)c1cc([N+](=O)[O-])cc([N+](=O)[O-])c1)C1CCS(=O)(=O)C1 (centres undefined)	6.2
CC(=O)Nc1cc(-c2cccc(C(=O)N(C)C)c2)cn2c(-c3ccccc3)cnc12	1.5
COc1cccc(-c2nc3ccc(C(=O)NC(C)Cc4cccnc4)cc3o2)c1 (centres undefined)	-78.9
COc1ccc(OC)c(-c2csc(NC(=O)COC(=O)C3CCC3)n2)c1	0.5
C[C@@H]1CN([C@H](C)CO)C(=O)Cc2cc(NS(=O)(=O)c3ccc(F)cc3)ccc2O[C@H]1CN(C)Cc1ccncc1	5.2[25 µM]
O=C1CSC(c2ccccc2F)N1CCN1CCCCC1 (centres undefined)	3.7
Cc1c(CCOC(=O)c2ccccc2)sc[n+]1Cc1ccccc1	-2.4
O=C(Nc1ccccc1)N1CC(=O)N2[C@@H](CO)[C@@H](c3ccc(C#CC4CCCCC4)cc3)[C@@H]2C1	26.2[25 µM]
CC1(C)C2CCC1(C)C(OCC[N+](C)(C)CC(=O)OC1CCCCC1)C2 (centres undefined)	57.3*
CN(C)c1ccc(C(=O)c2ccccc2C(=O)O)cc1[N+](=O)[O-]	10.7
COc1ccc2c3c([nH]c2c1)[C@@H](CO)N(Cc1cccnc1)CC31CCN(C(=O)CN(C)C)CC1	-9.3[25 µM]
CSc1ncc(Cl)c(C(=O)Nc2nnc(SC)s2)n1	-2.2
CCC(C)NS(=O)(=O)c1ccc(NC(C)=O)cc1 (centres undefined)	8.1
OC(CN1c2ccccc2Sc2ccccc21)Cn1nnc2ccccc21 (centres undefined)	0.8
CN(C)C(=O)c1ccc(NC(=O)c2cc(-n3cnnc3)ccc2Cl)cc1	-4.2
CN(C)C(=O)c1cccc(-c2cnc3c(NC=O)cc(-c4cccc(C(F)(F)F)c4)cn23)c1	65.4*
C[C@H]1CN([C@@H](C)CO)C(=O)c2ccccc2-c2ccccc2CO[C@H]1CN(C)Cc1ccc(Oc2ccccc2)cc1	59.1*[25 µM]
C[C@@H]1CN([C@H](C)CO)C(=O)c2c(c3ccccc3n2C)-c2ccccc2CO[C@@H]1CN(C)C(=O)Nc1ccccc1C(F)(F)F	34.4[25 µM]
Cc1cc(C=O)c(C)c2c1[nH]c1ccccc12	9.9
CCCCOc1ccc(C(=O)NCC(=O)NCC(c2ccc(OC)cc2)N2CCCC2)cc1 (centres undefined)	-2.0
O=C1C(=NO)CCc2ccccc21	35.0*
COCCn1c(C)cc(C(=O)COC(=O)c2ccc(-n3nc(C)cc3C)cc2)c1C	8.3
O=C1OC(OC(=O)c2cccnc2Nc2cccc(C(F)(F)F)c2)c2ccccc21 (centres undefined)	85.1*[25 µM]
SMILES	BL2 CD40 inh
COC(=O)c1ccc(CSc2cc(C)c3cc(C)cc(C)c3n2)o1	54.9*
CCOC(=O)/C=C/S(=O)(=O)c1ccc(NC(C)=O)cc1	110.3*
O=C(COC(=O)c1ccccc1[N+](=O)[O-])c1ccc(C2CCCCC2)cc1	90.8*
c1ccc2sc(-c3ccncc3)nc2c1	-64.3
O=C(C1CCOCC1)N1CC(=O)N2[C@H](C1)[C@H](c1ccc(C#CCc3ccccc3)cc1)[C@@H]2CO	75.0*[25 µM]
COc1ccc(C(=O)c2cc([N+](=O)[O-])ccc2N2CCCC2)cc1	12.6
COc1cccc(NC(=O)N2CC(=O)N3[C@H](CO)[C@@H](c4ccc(C#CCC5CCCC5)cc4)[C@@H]3C2)c1	22.8[25 µM]
Cc1ccc(S(=O)(=O)NC(C(=O)Oc2cc3oc(=O)cc(C)c3cc2Cl)C(C)C)cc1 (centres undefined)	29.2*
C[C@H]1CN([C@@H](C)CO)C(=O)c2c(c3ccccc3n2C)-c2ccccc2CO[C@@H]1CN(C)S(=O)(=O)c1ccccc1	26.0
CCCNC(=O)N1C[C@H]2[C@@H](c3ccccc31)[C@H](CO)N2C(=O)Cc1ccccn1	2.5[25 µM]
O=C(COc1ncnc2scc(-c3ccc(F)cc3)c12)NCc1ccco1	2.5
Cc1ccc(Nc2ncccc2C(=O)O)cc1C	-62.9
CCN1CCN(c2ccc(S(=O)(=O)N3CCCCC3)cc2NC(=O)CC(NC(C)=O)c2ccccc2)CC1 (centres undefined)	-7.9
COc1ccc(C(C#N)(CCC#N)CCC#N)cc1OC	6.0
C[C@@H]1CN([C@H](C)CO)C(=O)c2c(c3ccccc3n2C)-c2ccccc2CO[C@H]1CN(C)S(=O)(=O)c1ccc([N+](=O)[O-])cc1	37.4[25 µM]
Cc1ccc(S(=O)(=O)N2CCC(N3CCC(C)CC3)CC2)cc1	5.6
COc1ccc(C(=O)Nc2nnc(S(=O)(=O)Cc3ccccc3)s2)cc1	5.9
O=C(COC(=O)CNC(=O)c1ccccc1)NC1CCCC1	9.3
c1ccc(-c2noc(-c3ccncc3)n2)nc1	-47.1
O=[N+]([O-])c1cc(C(F)(F)F)ccc1Cl	9.5
CCOC(=O)c1c(C)nc(C)c(C(=O)OCC)c1-c1cccc([N+](=O)[O-])c1	-2.7
COc1ccc(C(=O)COC(=O)c2cccs2)cc1	80.9*
COc1ccc(-c2ccc3c(c2)[C@H]2[C@H](CCN2C(=O)C2CC2)[C@H](CO)N3C)cc1	-4.7
C[C@@H]1CN([C@H](C)CO)C(=O)c2c(c3ccccc3n2C)-c2ccccc2CO[C@H]1CN(C)Cc1cccc(C(F)(F)F)c1	75.6*[25 µM]
C=CCN(CC=C)C(=O)C1c2ccccc2Oc2ccccc21	3.0
SMILES	BL2 CD40 inh
O=C(C1CCC1)N1CC(=O)N2[C@H](CO)[C@H](c3ccc(C#CCc4ccccc4)cc3)[C@H]2C1	70.6*
CC(=O)Nc1cccc(-c2ccnc3c2CC(C(=O)Nc2ccc4c(c2)OCO4)O3)c1 (centres undefined)	4.0
COc1cc2nc(C(C)(C)C)oc(=O)c2cc1OC	6.2
CC1CCc2sc(C(=O)NCC3CCCO3)cc2C1 (centres undefined)	-89.7
Clc1ccccc1/C=C/c1nc(-c2ccccn2)no1	95.6*
CCC(C)c1ccc(O)c(NC(=S)NC(=O)c2cccnc2)c1 (centres undefined)	-2.9
C[C@@H]1CN([C@H](C)CO)C(=O)c2c(c3ccccc3n2C)-c2ccccc2CO[C@H]1CN(C)Cc1ccc(C(F)(F)F)cc1	16.5
CCOC(=O)N1CCN(C(=O)CCN2C(=O)c3ccccc3S2(=O)=O)CC1	-9.3
C[C@H](CO)N1C[C@H](C)[C@@H](CN(C)Cc2cccc(F)c2)OCc2ccccc2-c2c(n(C)c3ccccc23)C1=O	20.3
O=C(C[C@H]1CC[C@@H]2[C@H](COC[C@H](O)CN2S(=O)(=O)c2ccc(Cl)cc2)O1)NCCN1CCCCC1	-5.5
c1ccc(-c2noc(-c3ccc4ccccc4c3)n2)nc1	105.0*
CC1(C)CC(Nc2ccc(Nc3ccccc3)cc2)CC(C)(C)N1	100.1*
COc1cccc(CC(=O)OCC(=O)NC2CCCC2)c1	-2.2
Cc1nc2cc(-c3ccccc3)ccc2o1	-6.1
CSc1ccc(CN2CCC(C)(Oc3ccc(CC#N)cc3)C2)cc1 (centres undefined)	-0.6
CN(C)C(=O)c1cc2c(c(-c3cccc(C4=CCCC4)c3)n1)[C@@H](CCO)N([S@](=O)C(C)(C)C)C2	-1.0
C[C@@H]1CN([C@H](C)CO)C(=O)c2ccccc2-c2ccccc2CO[C@@H]1CN(C)Cc1ccc(C(=O)O)cc1	-8.0
C[C@H](CO)N1C[C@H](C)[C@@H](CN(C)S(C)(=O)=O)OCc2ccccc2-c2c(n(C)c3ccccc23)C1=O	-1.9
COC(=O)c1ccc(OC(=O)CCS(=O)(=O)c2ccc(C)cc2)cc1	-2.8
Cc1nc2ccccc2c(=O)n1CCN1CCOCC1	-3.8
COc1ccc(C(=O)NCC2CCCN2S(=O)(=O)c2ccccc2)cc1OC (centres undefined)	3.4
